According to the supplement of paper PMC3656093:
± gives the standard deviation of the averaged measurements. Whole data set: some 1,900 compounds, median “CD40L-induced NF-kB luciferase activity, plate-corrected, relative to DMSO (0) and IKK inhibitor VII (-100) controls” near 0.032, cut for the lowest 2% near -26. The sample as a whole holds a higher share of the lowest values than the screen did.

test system: BL2-NFkB-Luc; assay: CD40L-induced NF-kB luciferase activity, plate-corrected, relative to DMSO (0) and IKK inhibitor VII (-100) controls (% normalized activity); higher = more NF-kB reporter activity (less inhibition); details: 9.4 µM; stimulus: tCD40L 64 ng/ml; 4.5 h
Protocol: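 BL2 B cells with a stable NF-kB response-element luciferase reporter (BL2-NFkB-Luc), 384-well. Cells were pre-incubated with compound at 9.4 uM for 1 h at 37 C, then stimulated with 64 ng/ml trimerized CD40L for 4.5 h; luciferase was read with Steady-Glo. Signal was normalised per plate in Genedata (median DMSO neutral control = 0, median IKK inhibitor VII at 50 uM = -100) with Assay Median plate-pattern correction; duplicate plates.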

Compound | CD40L-induced NF-kB luciferase activity
CC(C)Oc1ccc(C2CC(=O)N(c3ccc(C(=O)O)cc3)C2=O)cc1 (stereo not drawn) | -3.94 ± 6.9
COc1ccc(NC(=S)N2CCN(CCN3C(=O)c4cccc5cccc(c45)C3=O)CC2)cc1 | 1.19 ± 0.65
O=c1c2ccccc2nc2n1-c1ccccc1CCC2 | -5.01 ± 3.7
C[C@]12C[C@H](O)[C@H]3[C@@H](CCC4=CC(=O)CC[C@@]43C)[C@@H]1CC[C@@H]2C(=O)CO | -19.6 ± 8.2
O=C(Nc1ccc(N2CCOCC2)cc1)c1ccc(-c2ccccc2[N+](=O)[O-])o1 | 17.3 ± 0.45
COc1cc(CNCCc2c[nH]c3ccccc23)cc(Cl)c1OCC(N)=O | -2.87 ± 1.6
COc1ccc(-c2coc3cc(OC(=O)N4CCOCC4)ccc3c2=O)cc1 | 5.32 ± 1.2
Cc1cccc(N2CCN(C(=S)c3ccccc3)CC2)c1 | 6.51 ± 2.4
CC[C@]1(O)C[C@@H]2CN(CCc3c([nH]c4ccccc34)[C@@](C(=O)OC)(c3cc4c(cc3OC)N(C)[C@H]3[C@@](O)(C(=O)OC)[C@H](OC(C)=O)[C@]5(CC)C=CCN6CC[C@]43[C@@H]65)C2)C1 | -54.7 ± 1.7
O=C(Cc1ccc(Br)cc1)c1ccc(O)cc1O | 32.9 ± 18
OC(COCc1ccccc1)CN1CCN(Cc2ccc3c(c2)OCO3)CC1 (stereo not drawn) | -0.97 ± 0.41
CC(=O)OC1c2c(ccc3ccc(=O)oc23)OC(C)(C)C1OC(=O)CC(C)C (stereo not drawn) | -3.56 ± 6.5
COC(=O)c1[nH]c2ccc(C)cc2c1NC(=O)CN1CCc2cc(OC)c(OC)cc2C1 | -5.22 ± 6.4
O=C(O)[C@@H](O)c1ccccc1 | -1.47 ± 0.027
Cc1ccccc1-c1coc2cc(O)ccc2c1=O | 4.65 ± 2.2
CCc1cc2c(=O)c(-c3ccc(F)cc3)c(C)oc2cc1OCC(=O)O | 1.94 ± 0.96
COC(=O)CSc1nc2ccc(N)cc2s1 | 0.507 ± 4.2
COc1ccc(NC(=O)Nc2ccc(C(C)C)cc2)cc1 | 13.4 ± 0.33
CCOC(=O)c1cccc(C(=O)OCC)n1 | -2.95 ± 2.1
O=C(CC1SC(=O)NC1=O)Nc1ccc(Cl)cc1 (stereo not drawn) | 2.93 ± 5.1
C[C@]12CCC(=O)C=C1CC[C@@H]1[C@@H]2C(=O)C[C@@]2(C)[C@H]1CC[C@]2(O)C(=O)CO | -6.47 ± 2
COc1cccc(OC)c1C(=O)Nc1nc2ccc([N+](=O)[O-])cc2s1 | 3.34 ± 5.3

Compound | CD40L-induced NF-kB luciferase activity
O=C1CCCC(=O)C1=Cc1c[nH]c2ccccc12 | -7.53 ± 0.79
CCOCC(=O)Nc1nc2ccccc2s1 | 50.7 ± 10
O=C1[C@@H]2[C@H](Cc3ccc(O)cc3)N[C@]3(C(=O)Nc4ccccc43)[C@@H]2C(=O)N1c1ccc(F)cc1 | -2.13 ± 3.5
C[C@H]1C[C@@H]2[C@H]([C@@H](O)C[C@@]3(C)[C@H]2CC[C@]3(O)C(=O)CO)[C@@]2(C)C=CC(=O)C=C12 | -35.94 ± 0.26
COc1ccc2oc(=O)c(-c3nc(C)cs3)cc2c1 | 82.6 ± 9.2
C=CCN1C(=O)c2oc3ccccc3c(=O)c2C1c1ccc(O)c(OC)c1 (stereo not drawn) | -0.791 ± 0.32
CCOCC(=O)Nc1ccccc1C(=O)N1CCOCC1 | -5 ± 1
O=c1cnn([C@@H]2O[C@H](CO)[C@@H](O)[C@H]2O)c(=O)[nH]1 | 10.5 ± 4.8
Cc1ccc(C(=O)NC(=S)NCCCN2CCOCC2)cc1 | 8.31 ± 1.3
CCOc1cc(C)cc2oc(=O)cc(-c3ccccc3)c12 | 3.93 ± 4.9
CC(=O)C1=C(O)C(=O)N(CC(=O)O)C1c1ccccc1Cl (stereo not drawn) | 3.2 ± 3.2
CC1(C)Cc2ccccc2-c2nc(-c3ccccc3)oc(=O)c21 | 2.15 ± 0.84
CCCC1O[C@@H]2C[C@H]3[C@@H]4CCC5=CC(=O)C=C[C@]5(C)[C@H]4[C@@H](O)C[C@]3(C)[C@]2(C(=O)CO)O1 (stereo partly drawn) | -26 ± 0.65
CC(=O)OCC(=O)[C@@]12OC3(CCCC3)O[C@@H]1C[C@H]1[C@@H]3CCC4=CC(=O)C=C[C@]4(C)[C@@]3(F)[C@@H](O)C[C@@]12C | -20.2 ± 1.1
O=C1C(O)CC2c3ccccc3CC3(CCCC3)N12 (stereo not drawn) | 2.45 ± 2.2
CCCC(=O)O[C@]1(C(=O)COC(C)=O)CC[C@H]2[C@@H]3C[C@H](F)C4=CC(=O)C=C[C@]4(C)[C@@]3(F)[C@@H](O)C[C@@]21C | -17.6 ± 1.6
O=C(Nc1ccc(C(=O)NC2CCCCC2)cc1)c1cccnc1 | 0.625 ± 0.58
CC(C)Cc1ccc(C(C)C(=O)O)cc1 (stereo not drawn) | 2.3 ± 5
COc1ccc(/C=C\C(=O)c2c(O)ccc3c(C)cc(=O)oc23)cc1OC | -14 ± 3.3
CCc1cc2c(=O)c(-c3nc4ccccc4n3C)coc2c(CN2CCN(C)CC2)c1O | -3.98 ± 2.5
c1ccc(Nc2ccccn2)nc1 | 6.17 ± 1.9
